# Shown are actives, neighbours in structure and some others; about 0.4% of the full set was active somewhere.
# EPAC1 antag: qHTS for Antagonist of cAMP-regulated guanine nucleotide exchange factor 3 (EPAC1): primary screen; Potency, µM (series often up to 115 µM), inactives show at the top dose activity change, negative = inhibition, actives largely listed as inhibitors; AID 720709, 2013; EPAC1 GEF assay, Rap1b-BODIPY-GDP exchange fluorescence; 360,000 tested, 0.14% active; Rap guanine nucleotide exchange factor 3 (Homo sapiens), O95398;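 further: potency means the concentration at half of the fitted maximal effect; plate controls were vehicle for no effect and positive control for full effect; nearly all actives have a fitted effect of over 50% in size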
# Target sequence (O95398 whole entry, looked up): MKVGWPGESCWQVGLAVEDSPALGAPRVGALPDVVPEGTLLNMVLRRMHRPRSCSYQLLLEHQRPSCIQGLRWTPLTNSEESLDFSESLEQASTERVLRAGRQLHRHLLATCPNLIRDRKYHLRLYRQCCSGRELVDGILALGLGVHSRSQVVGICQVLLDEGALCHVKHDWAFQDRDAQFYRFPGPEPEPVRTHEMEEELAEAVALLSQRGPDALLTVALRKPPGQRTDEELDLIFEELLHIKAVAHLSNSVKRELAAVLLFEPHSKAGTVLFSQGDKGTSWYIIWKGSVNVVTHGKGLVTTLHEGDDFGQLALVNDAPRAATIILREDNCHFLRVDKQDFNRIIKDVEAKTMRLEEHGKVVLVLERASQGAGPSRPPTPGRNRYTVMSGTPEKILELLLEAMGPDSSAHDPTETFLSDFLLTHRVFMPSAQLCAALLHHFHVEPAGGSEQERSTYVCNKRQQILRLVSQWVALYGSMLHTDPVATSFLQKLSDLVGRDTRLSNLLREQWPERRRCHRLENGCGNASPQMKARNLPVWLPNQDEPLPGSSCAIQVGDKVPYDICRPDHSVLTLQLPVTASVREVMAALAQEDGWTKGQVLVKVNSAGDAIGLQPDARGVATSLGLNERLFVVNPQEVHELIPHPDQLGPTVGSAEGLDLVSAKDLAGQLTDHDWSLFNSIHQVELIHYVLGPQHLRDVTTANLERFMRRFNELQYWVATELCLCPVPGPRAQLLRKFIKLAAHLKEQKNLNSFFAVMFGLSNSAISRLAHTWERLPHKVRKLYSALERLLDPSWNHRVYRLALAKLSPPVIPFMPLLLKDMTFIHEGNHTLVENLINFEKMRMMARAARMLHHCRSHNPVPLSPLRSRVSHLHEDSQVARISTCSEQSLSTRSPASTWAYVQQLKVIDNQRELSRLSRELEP
# TRPML1 agonist: qHTS for Agonists of the Human Mucolipin Transient Receptor Potential 1 (TRPML1); 410,000 tested, 0.12% active; activation, % (no concentration beside the values); Mucolipin-1 (Homo sapiens), Q9GZU1; TRPML1-expressing cells, Ca2+ dye fluorescence, FDSS; in the data active means activation above about 50%; inconclusive means mostly about 30% to 49%; further: 0% is about no effect
#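 Calcium fluorescence on an FDSS kinetic reader gave the read-out. Tet-induced TRPML1-DL cells were plated overnight, dye-loaded (Ca8 with quencher, 45-90 min, room temperature, dark), then read 110 s after compound addition, and again 110 s after 4uM final 54-4 (EC80).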
# EPAC2 antag: qHTS for Antagonist of cAMP-regulated guanine nucleotide exchange factor 2 (EPAC2): primary screen; AID 720708, 2013; Potency, µM (top dose mostly 114 µM), without a hit: at the top dose activity, negative = inhibition, most hits filed as inhibitors; 360,000 tested, 0.18% active; Rap guanine nucleotide exchange factor 4 (Homo sapiens), Q8WZA2; EPAC2 GEF exchange of Rap1B-BODIPY-GDP, fluorescence; further: potency means the concentration at half of the fitted maximal effect; on the % scale 0 is the no-effect control and ±100 the full control effect; nearly all actives have a fitted effect of over 45% in size
# EPAC2 agonist: qHTS for Agonist of cAMP-regulated guanine nucleotide exchange factor 4 (EPAC2): primary screen | Rap guanine nucleotide exchange factor 4 (Homo sapiens), Q8WZA2 | Potency, µM (series often up to 154 µM), for the others: top-dose activation, hits mostly activators | 360,000 tested, 0.079% active | EPAC2 activation, biochemical qHTS; response scale: 100% = 6.5 mM cAMP response; further: potency means the concentration at half of the fitted maximal effect; nearly all actives have a fitted effect of over 50% in size
#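 Each well held 100 nM EPAC2, 250 nM RAP1B-BODIPY-GDP and 50 uM GDP. Fluorescence, read at 5-min intervals to 30 min, was referenced to a 6.5 mM cAMP positive control.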
# EPAC1 ag: qHTS for Agonist of cAMP-regulated guanine nucleotide exchange factor 3 (EPAC1): primary screen; Rap guanine nucleotide exchange factor 3 (Homo sapiens), O95398; EPAC1 agonist qHTS, biochemical assay; response scale: 100% = response to 6.5 mM cAMP; Potency, µM (doses to about 154 µM), inactives show at the highest dose activation, usual class: activators; 360,000 tested, 0.073% active; AID 720707, 2013; further: potency means the concentration at half of the fitted maximal effect; nearly all actives have a fitted effect of over 60% in size
#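 Nucleotide exchange assay: 100 nM EPAC1 with 250 nM Rap1B loaded with BODIPY-GDP and 50 uM GDP, room temperature. Fluorescence (480/540 nm) read every 5 min for 30 min; signal change normalized to 6.5 mM cAMP as full agonist.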
# TRPML1 inh: qHTS for Inhibitors of the Human Mucolipin Transient Receptor Potential 1 (TRPML1); TRPML1-inducible cells, Ca2+ dye fluorescence, FDSS; active compounds read low; inhibition of EC80 agonist-evoked calcium signal; 390,000 tested, 0.02% active; activity change, negative = inhibition, % (test concentration not listed); Mucolipin-1 (Homo sapiens), Q9GZU1; in the data active means activity change below about -50%; inconclusive means between about -30% and that limit;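 further: stimulus is agonist 54-4 at its EC80 concentration; on the % scale 0 is the no-effect control and ±100 the full control effect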
#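 Calcium fluorescence in TRPML1-DL cells induced overnight with Tet: a 110 s read after compound pin addition, then a 110 s antagonist read after challenge with 54-4 at 4 uM final (EC80).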
# * marks the source's active call; other numbers are inactive results; u = inconclusive; x = no result shown; [ ] = remark or other dose. Unless noted, the call rests on the fitted dose curve; in most records, active means well fitted curve in the direction sought with a large enough effect; inconclusive means small, poorly fitted or top-dose-only effect, or another doubt; inactive means no such curve, though single readings can be large; an effect the other way counts as inactive or inconclusive.
SMILES,EPAC1 antag,TRPML1 agonist,EPAC2 antag,EPAC2 agonist,EPAC1 ag,TRPML1 inh
COc1cc(C=O)cc(OC)c1[N+](=O)[O-],x,0,x,x,x,x
CC(C)(C)c1ccc(CN(Cc2ccccc2)C(c2ccccn2)c2nnnn2C(C)(C)C)cc1 (configuration not stated),0%,56*,0%,8%,-1%,3
Cc1ccc(Cn2cnc3c(cnn3C(C)(C)C)c2=O)cc1F,x,1,x,x,x,20
CCCc1cc2c(cc1N(C)S(=O)(=O)c1ccccc1)OCO2,-16%,2,28µM*,9%,10%,-1
COC(=O)c1c(C)cc(O)cc1O,-14%,x,-2%,4%,-14%,x
Cc1cc(C)c2nccc(/C=C/c3ccc(N(C)C)cc3)c2c1,x,15,x,x,x,x
CCN1C(=O)c2cccc3c(N)ccc(c23)C1=O,68%,0,130%,63µM*,100µM*,1
O=C1S/C(=C\c2ccc(N3CCOCC3)o2)C(=O)N1c1ccccc1,-9%,57*,31%,89µM*,12%,-5
Cn1cccc1/C=C1\CCC/C(=C\c2cccn2C)C1=O,19%,u,u,-21%,100µM*,-10
C[N+](C)(C)c1ccc(/C=C/c2ccnc3ccccc23)cc1,x,0,x,x,x,x
NC(=O)Nc1ccc(/C=C2\C=Cc3ccccc32)cc1,x,-1,x,x,x,x
COc1cc(Cl)c(CC(=O)NO)cc1OC,x,-1,x,x,x,x
N#Cc1sc2nc(-c3ccccc3)cc(-c3ccco3)c2c1N,35µM*,1,-2%,-5%,-5%,-3
Nc1c(S(=O)(=O)O)cc(NC(=O)c2ccccc2)c2c1C(=O)c1ccccc1C2=O,u,2,40µM*,0%,-4%,31
Cc1ccc(CSC2=NCCN2S(=O)(=O)c2ccccc2)cc1,2%,2,-17%,7%,9%,36
N#Cc1cccc(NC(=O)CSc2ccc3c4c(cccc24)C(=O)c2ccccc2-3)c1,22%,80*,0%,u,u,-15
CCCCCC[n+]1ccccc1/C=C/c1ccc(N(C)C)cc1,21%,69*,1%,6%,12%,-1
O=C(NCc1cc(C(F)(F)F)ccc1Cl)c1cccc2c1C(=O)c1ccc(N3CCCCC3)cc1S2(=O)=O,-3%,0,372%,29%,11%,4
CN(C)c1ccc(/C=C2\SC(=S)N(Nc3ncc(C(F)(F)F)cc3Cl)C2=O)cc1,35%,53*,66%,112µM*,112µM*,-4
O=C(O)CSc1cc(NS(=O)(=O)c2cccc([N+](=O)[O-])c2)c2ccccc2c1O,u,x,u,112µM*,24%,x
CNc1c(Br)cc(C(O)C2=CCc3ccccc32)cc1Br (configuration not stated),x,0,x,x,x,x
O=[N+]([O-])c1ccc(COc2cccc(CNc3ccc(F)cc3)c2)cc1,-23%,-2,-2%,10%,4%,-4
Cc1nnc(N2CCC(C(=O)NC3CCCCC3)CC2)c2nn(-c3ccccc3)c(C)c12,x,2,x,x,x,-58*
N#Cc1c(SCC(=O)Nc2ccc(C(F)(F)F)cc2)sc2c(O)cc(=O)[nH]c12,1%,-1,1%,13%,0%,9

# Screening results from PubChem BioAssay.
